Results on 57 molecules are retold here after PubChem BioAssay AID435005 (Broad Institute, 2010).

Each structure is given as a SMILES string. The whole screen tested about 300,000 compounds, of which about 2,400 (0.8%) were called active. Many of the other results were omitted from the sample, so actives are more common in it than they were. Values without a mark were called inactive.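 Rule for the calls: active = Every replicate reaches about 75%, or at least half do and their mean reaches it too (limit read from the data); inconclusive = At least half of replicates reach the limit but their mean does not; inactive = Under half of replicates reach the limit.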

The test can be described thus: INS-1E beta cell survival under cytokines – luminescence, primary screen (AID 435005).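 Note: 0% = cytokine-treated negative control wells and 100% = positive control rescue.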 As to conditions: INS-1E cytokine-induced death, ATP luminescence, 48 h; stronger effect = higher value; percent of positive-control rescue, neutral wells zero; concentration not given here.
As to `CC(C)CC(=O)N1CCN(Cc2cccc(Cl)c2)CC1`, the protection from apoptosis was 3.65%.

`CC(=O)N1c2ccc(S(=O)(=O)N3CCCC(C(=O)Nc4cccc(Cl)c4)C3)cc2CC1C` (configuration not stated): the protection from apoptosis is 6.26%.

Take `O=C(NCCCN1CCOCC1)c1cn(-c2ccccc2)nc1-c1ccc(F)cc1`: the protection from apoptosis is -0.73%.

In the case of `COc1ccc(NC(=O)CN(C)CC(=O)Nc2cccc(C(F)(F)F)c2)cc1`, the protection from apoptosis is -3.94%.

Consider `O=C(Nc1ccccc1)N1CCC(C(=O)N2CCN(Cc3ccccc3)CC2)CC1`, for which the protection from apoptosis was -2.8%.

Consider `COc1cccc(/C=N/Nc2ccc(Cl)nn2)c1`, for which the protection from apoptosis is 0.496%.

In the case of `CCOC(=O)COc1ccc([N+](=O)[O-])cc1`, the protection from apoptosis is -8.02%.

With `CCN(CC)c1ccc(/C=N/Nc2nc(C)cc(C)n2)c(O)c1`, the protection from apoptosis was 81.7% (active).

Regarding `O=[N+]([O-])c1ccc(O)c(/C=N/Nc2ccccc2[N+](=O)[O-])c1`, the protection from apoptosis was 36.9%.

For the molecule `CN(c1ccccc1)S(=O)(=O)c1cccc(NC(=O)Cc2ccc(Cl)cc2)c1`, the protection from apoptosis is 14.2%.

As to `O=C(NC(Nc1nc2ccc([N+](=O)[O-])cc2s1)(C(F)(F)F)C(F)(F)F)c1ccccc1`, the protection from apoptosis is 118% (active).

As to `COC(=O)C1=C(C)NC(=S)NC1c1ccc(OCC(=O)N2CC(C)OC(C)C2)c(OC)c1` (configuration not stated), the protection from apoptosis was 0.55%.

For `COc1ccc(CCNC(=O)/C(C#N)=C2\N=C(NC(=O)c3cccs3)c3ccccc32)cc1`, the protection from apoptosis is -2.09%.

As to `O=C(COC(=O)Cc1ccc([N+](=O)[O-])cc1)NC1CCCCCC1`, the protection from apoptosis was -5.89%.

For `Cc1ccc(C)c(NS(=O)(=O)c2ccc(OCC(=O)NCc3cccnc3)cc2)c1`, the protection from apoptosis was 99.2% (active).

On to `COc1ccc(C(=O)COC(=O)C(O)c2ccccc2)c(OC)c1` (configuration not stated), for which the protection from apoptosis is -0.354%.

In the case of `O=C(Cc1ccccc1)Nc1ccc(NC(=O)c2cccnc2)cc1`, the protection from apoptosis is -0.0371%.

Regarding `O=C(NCCc1ccccc1)C1CCN(S(=O)(=O)c2ccc(Br)s2)CC1`, the protection from apoptosis was 2.68%.

In the case of `CC1(C)CC[C@@]2(C(=O)O)C(C1)C1=CCC3[C@@]4(C)CC[C@H](O)C(C)(C)C4CC[C@@]3(C)[C@]1(C)C[C@H]2O` (some centres not stated), the protection from apoptosis is 22.4%.

As to `Cc1ccc(Oc2nc(-c3ccccn3)nc3ccccc23)cc1`, the protection from apoptosis was 101% (active).

For the molecule `O=C(CC1SCCNC1=O)Nc1ccc(Cl)c(Cl)c1` (configuration not stated), the protection from apoptosis is 0.331%.

As for `C/C(=N\NC(=O)c1ccccc1C)c1ccc(N2CCOCC2)cc1`, the protection from apoptosis was -16.8%.

In the case of `Cc1ccc(Cl)cc1NC(=O)c1ccccn1`, the protection from apoptosis was -1.51%.

For the molecule `Cc1c(C(=O)Nc2cccc(S(=O)(=O)N3CCOCC3)c2)oc2ccccc12`, the protection from apoptosis is -9.31%.

On to `COc1ccc(Sc2nc(-c3ccccc3)ncc2OC)cc1`, for which the protection from apoptosis was -2.84%.

For the molecule `CCCCCCCCn1c2c(c(=N)c3c1CCC3)CCCC2`, the protection from apoptosis was 99.8% (active).

Consider `CC[C@@H]1CCCCc2ccccc2[C@@H](C(=O)C[C@H](O)CC(C)=O)OC1=O`, for which the protection from apoptosis was -2.96%.

As to `CCCSc1ccc([C@H]2N[C@@](Cc3ccccc3)(C(=O)OC)[C@H]3C(=O)N(C)C(=O)[C@@H]23)cc1`, the protection from apoptosis is -4.97%.

As for `COc1ccc(Cc2nc(-c3ccccn3)no2)cc1OC`, the protection from apoptosis is 4.66%.

In the case of `O=C(NNS(=O)(=O)c1c(F)cc(F)c(Cl)c1F)C12CC3CC(CC(C3)C1)C2`, the protection from apoptosis is -12%.

Consider `C/C(N)=C(/C#N)C(=O)COC(=O)c1cc(-c2ccccc2)nc2ccc(Br)cc12`, for which the protection from apoptosis is 7.58%.

Take `COc1cccc(/C(C)=N/Nc2ncc(Cl)cc2Cl)c1`: the protection from apoptosis is -0.169%.

As to `Oc1ccc(CN2CCN(c3ncccn3)CC2)cc1`, the protection from apoptosis was -1.21%.

Consider `Cc1cc(C)nc(N/N=C/c2ccc([N+](=O)[O-])o2)n1`, for which the protection from apoptosis is -3.24%.

As for `COc1ccc(C2CC(c3ccc(Cl)cc3Cl)Nc3nc(N)nn32)cc1OC` (configuration not stated), the protection from apoptosis was -0.0368%.

Regarding `O=C(c1ccc(OC2CCN(Cc3ccccn3)CC2)cc1)N1CCCCCC1`, the protection from apoptosis was -1.86%.

Turning to `COc1ccc(C(=O)NCC2CCCCC2)cc1S(=O)(=O)N1CCCC1`, the protection from apoptosis was -0.303%.

As for `S=c1[nH]nc(-c2cc(-c3ccccc3)n[nH]2)n1/N=C/c1c2ccccc2cc2ccccc12`, the protection from apoptosis was 10.1%.

For the molecule `Cc1ccc(-n2ncc3c2CCCC3NC(=O)c2cnccn2)cc1C` (configuration not stated), the protection from apoptosis was 2.44%.

Consider `O=C(O)c1ccc(N/N=C/c2cn(-c3ccccc3)nc2-c2cccs2)cc1`, for which the protection from apoptosis was -0.771%.

`COc1ccc(C(=O)O)cc1S(=O)(=O)NC1CCN(Cc2ccccc2)CC1`: the protection from apoptosis is -4.08%.

On to `c1ccc2c(CCN3CCNC[C@H]3Cc3cccc4ccccc34)cccc2c1`, for which the protection from apoptosis is 1.24%.

For `COc1ccc(S(=O)(=O)N(C)C[C@H]2Oc3c(NC(=O)Nc4ccc5c(c4)OCO5)cccc3C(=O)N([C@H](C)CO)C[C@@H]2C)cc1`, the protection from apoptosis was 2.68%.

Regarding `CC(C)(C)OC(=O)C[C@@H]1C/C=C\C[C@@H](CC(=O)N[C@H](CO)Cc2ccccc2)C(=O)NC[C@@H](c2ccccc2)OC1=O`, the protection from apoptosis was 6.98%.

On to `CC(Sc1nnc(C2CC2)n1C1CC1)C(=O)Nc1ccc(C(N)=O)cc1` (configuration not stated), for which the protection from apoptosis is -0.98%.

For the molecule `OCCNc1nc(Nc2ccc(Cl)c(Cl)c2)nc2ccccc12`, the protection from apoptosis was 89.8% (active).

With `O=C(Nc1cccc(S(=O)(=O)NC2=NCCC2)c1)c1ccc(F)cc1F`, the protection from apoptosis is -5.38%.

Consider `Cc1cc(-c2n[nH]c(=S)n2/N=C/C(Br)=C/c2ccccc2)n[nH]1`, for which the protection from apoptosis is 84.8% (active).

On to `CCOC(=O)c1ccc(NC(=O)Cn2cnc3cc(C)c(C)cc32)cc1`, for which the protection from apoptosis is 105% (active).

On to `COc1ccc(C)cc1NC(=O)c1cc(-c2ccccc2)nc2c1cnn2C(C)C`, for which the protection from apoptosis is 15.6%.

Turning to `O=C(c1cccnc1)N(c1cc2sc(=O)oc2c2ccccc12)S(=O)(=O)c1ccccc1`, the protection from apoptosis is 81.4% (active).

Take `Cc1cc(C)nc(N/N=C/c2c(CO)cnc(C)c2O)n1`: the protection from apoptosis is -3.01%.

Regarding `COC(=O)c1sc(-c2ccc(C(C)(C)C)cc2)cc1NC(=O)/C=C/C(=O)O`, the protection from apoptosis was 99.2% (active).

Regarding `COc1ccc(C2=Nn3c(nnc3-c3ccccc3OC)SC2)cc1OC1CCCC1`, the protection from apoptosis was 31.3%.

`Cc1ccc(S(=O)(=O)N2CCN(C)CC2)cc1`: the protection from apoptosis is 4.63%.

As for `Cc1ccc(S(=O)(=O)N(C)CC(=O)NCC(c2ccc(F)cc2)N2CCOCC2)cc1` (configuration not stated), the protection from apoptosis is -2.01%.

On to `CCCCCCn1c(CN2CCCCC2)nc2c1c(=O)n(C)c(=O)n2C`, for which the protection from apoptosis is 2.42%.
